Screening data deposited in PubChem BioAssay by several laboratories.
SARS 3CLpro inh = SARS-CoV 3CLpro protease inhibition; recombinant SARS-CoV 3CLpro, quenched FRET peptide cleavage; inhibition, % at 6 µM; actives 0.14% (n = 290,000); P0C6X7; in the data active = inhibition above about 12%
PrPC TRFRET = inhibitors of human cell surface prion protein PrPC | actives 0.43% (n = 370,000) | TR-FRET read-out | inhibition, % at 13.8 µM | AID 720596 | P04156; in the data active = inhibition above about 24%; note: 0% = median of the test wells and 100% = reference compound wells
GDH-TPI counter = GDH-TPI coupled enzyme inhibition counter-screen; actives 1.2% (n = 360,000); inhibition, % at 4.8 µM; GDH-TPI coupled enzyme counterscreen, NADH absorbance; in the data active = inhibition above about 30%;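 note: 0% = DMSO wells and 100% = wells lacking the enzyme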
BH1578 lux ind = inducers of Vibrio cholerae quorum light production without autoinducers | V. cholerae BH1578 lux reporter, luminescence, 6 h | activation, % at 18.7 µM | actives 0.16% (n = 350,000) | AID 588436; in the data active = activation mostly above about 9.7%, no sharp cut-off
Mtb FBA inh = inhibitors of M. tuberculosis fructose-bisphosphate aldolase. purified M. tuberculosis FBA, fluorescence read-out. inhibition, % at 1 µM. actives 2.3% (n = 360,000). AID 588726; in the data active = inhibition above about 27%;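 note: 0% = vehicle and 100% = reference inhibitor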
PrPC confirm = confirmation of inhibitors of cell surface human prion protein. actives 65% (n = 1,500). cell surface PrPC level, TR-FRET. inhibition, % at 13.8 µM. shares compounds with PrPC TRFRET; in the data active = inhibition above about 25%
LD9 tox = kills or reduces viability of LD9 cells in PrPc counter-screen; LD9 cells cytotoxicity, luminescence viability; inhibition, % at 13.8 µM; actives 29% (n = 1,500); shares compounds with PrPC TRFRET; in the data active = inhibition above about 9.5%
Active calls of the source: *; i = inactive; · = no result shown. Only some compounds are listed: those with a hit (about 3.9% of all), similar ones and a draw of the others.

SMILES	SARS 3CLpro inh	PrPC TRFRET	GDH-TPI counter	BH1578 lux ind	Mtb FBA inh	PrPC confirm	LD9 tox
COc1ccc(C(=O)NCCS(=O)(=O)N2CCN(Cc3ccccc3)CC2)cc1	·	1.2	0.3	-1.2	3.4	·	·
CCOC(=O)c1c(C)[nH]c(C(=O)N/N=C\c2ccccc2O)c1C	0.7	8.8	29.1	-0.5	2.5	·	·
O=C(Cn1cnnn1)NC1CCCN(Cc2ccccc2F)C1 (centres undefined)	-6.5	-3.5	-8.2	i	-0.2	·	·
CCOc1ccc2[nH]cc(C(=O)NCc3ccc(F)cc3)c(=O)c2c1	0.9	26.8*	12.0	i	5.3	26.6*	-1.0
CN1c2ccccc2-c2nc3ccccc3n2C1c1ccncc1 (centres undefined)	2.2	-7.3	20.1	i	11.7	·	·
N#CCc1ccc(NC(=O)Nc2cccc(Cl)c2)cc1	1.9	30.8*	3.1	i	0.6	33.1*	4.5
CCN1CCN(C(=S)Nc2cc(S(=O)(=O)N(CC)CC)ccc2C)CC1	-1.7	1.4	-10.5	-0.4	-0.1	·	·
CC(=O)Nc1ccc(/C(C)=N/Nc2nc(Nc3cccc4ccccc34)nc(N3CCOCC3)n2)cc1	5.3	-5.3	6.9	-0.4	-3.0	·	·
CCOc1ccc(C2C(C#N)=C(N)SC(N)=C2C#N)cc1OCC	·	26.9*	11.0	0.4	-0.9	72.5*	0.8
CCc1ccc(CN(C)Cc2nc(-c3cccc(Cl)c3)no2)nc1	3.5	3.7	-1.0	i	-0.1	·	·
CCOC(=O)C1(C)CCCN1C(=O)c1ccc(F)c(Cl)c1 (centres undefined)	·	0.7	8.2	-0.4	3.0	·	·
COc1cccc(CCNC(=O)C2CCC(=O)N(Cc3cccc(OC)c3)C2)c1 (centres undefined)	-2.3	3.0	0.3	-2.6	2.0	·	·
O=C(c1ccc(CS(=O)c2ccc(F)cc2)o1)N1CCN(C2CCCCC2)CC1 (centres undefined)	2.8	3.3	3.0	0.1	5.8	·	·
O=C(Cc1ccc(-n2c(=O)c3ccccc3n(Cc3ccccc3F)c2=O)cc1)NCC1CCCO1 (centres undefined)	2.5	67.4*	14.8	-0.2	2.0	3.8	-3.6
O=C(Cn1cnc([N+](=O)[O-])c1)Nc1ccc(Cl)cc1Cl	·	-9.2	13.4	-10.0	-2.8	·	·
COCCNC(=S)N/N=C(\C)c1cccc(OC)c1	0.9	8.1	14.6	8.6	-1.8	·	·
CCCOc1ccc(CC(=O)N/N=C\c2ccc(F)cc2)cc1	-3.2	1.6	3.1	-1.0	-0.1	·	·
COC(=O)C1=CC(=O)C=C(OC)[C@@]12Oc1cc(C)cc(OC)c1C2=O	·	58.6*	·	·	·	1.4	97.7*
CCOc1ccc(NC(=O)Nc2cccn(Cc3ccccc3)c2=O)cc1	0.4	29.8*	5.0	-0.3	2.8	15.4	-7.4
CCCCCCCCCCCCCCCCn1cc[n+](C)c1	0.3	34.1*	3.1	i	-3.7	49.4*	42.2*
Cc1ccc(N(CC(=O)NCc2ccccc2)C(=O)c2csnn2)c(C)c1	1.5	-2.0	1.5	i	-0.5	·	·
Cc1nn(-c2ccccc2)c(C)c1N	7.9	8.0	-7.9	-0.3	-0.3	·	·
C[C@@H]1CN([C@H](C)CO)C(=O)Cc2cc(NC(=O)Cn3cnnn3)ccc2O[C@@H]1CN(C)Cc1ccc(Cl)c(Cl)c1	·	-3.1	13.8	i	2.4	·	·
O=C(NCc1ccco1)C(C(=O)c1ccc(F)cc1)n1ccccc1=O (centres undefined)	0.1	4.1	2.2	0.4	1.8	·	·
CN(C)c1ccc(CC(=O)N2CCCCC2c2cc(C(=O)Nc3cccc(C#N)c3)no2)cc1 (centres undefined)	·	4.5	11.6	-3.3	1.4	·	·
SMILES	SARS 3CLpro inh	PrPC TRFRET	GDH-TPI counter	BH1578 lux ind	Mtb FBA inh	PrPC confirm	LD9 tox
COc1cccc(/C=C2\CC3(OC(=O)c4ccccc4)CCCN2C3)c1 (centres undefined)	·	2.5	·	·	·	·	·
COc1cc(C)c(C2NC(=O)c3ccccc3N2)cc1C (centres undefined)	·	2.7	10.3	i	22.4	·	·
NC(=O)c1cc(NC(=O)c2ccc(NS(=O)(=O)c3cccs3)cc2)cc(C(N)=O)c1	0.9	32.6*	1.4	3.1	4.1	34.6*	3.7
COc1ccc(Cl)cc1C(=O)Nc1cccc(-c2ccc3nncn3n2)c1	1.9	82.6*	21.5	-0.3	5.3	87.6*	2.5
CCCOC(=S)NC(=O)c1sc2ccccc2c1Cl	-0.3	31.6*	-4.6	-7.0	1.1	38.3*	-2.7
Cc1ccc(S(=O)(=O)c2cccc(S(=O)(=O)N3CCCC3)c2)cc1S(=O)(=O)N1CCCC1	2.3	34.3*	4.8	-1.3	-2.0	29.9*	9.2
CCn1c(N)[n+](CC(=O)Nc2ccc(SC(F)F)cc2)c2ccccc21	-0.8	-17.4	-3.4	-0.1	1.5	·	·
CC(C)(C)n1c(O)c(C=Nc2ccc3c(c2)CCC3)c(=O)[nH]c1=O	5.2	29.3*	8.7	i	-3.7	3.3	-4.0
CC(NC(=O)c1sc2ccccc2c1Cl)C1CCCO1 (centres undefined)	5.0	38.4*	2.1	0.1	2.2	43.9*	-3.5
Cc1cc2ccccc2n1CCNC(=O)C1CCCC1	1.2	39.9*	12.2	5.6	6.5	3.7	1.3
O=C(N/N=C/c1ccc(O)cc1O)c1ccc(CN2C(=O)c3cccc4cccc2c34)cc1	3.4	30.7*	28.1	-3.2	2.2	29.1*	18.7*
N/C(=N\OC(=O)COc1ccc2ccccc2c1Br)c1ccccn1	5.5	58.9*	-1.6	-0.6	-1.1	83.8*	-1.5
O=C(CN1C(=O)NC2(CCCCCCC2)C1=O)Nc1cccc(Br)c1	·	13.4	-0.3	i	1.2	·	·
Cc1ccc2c(c1)[nH]c1c(N3CCN(Cc4ccccc4)CC3)ncnc12	-1.9	29.7*	5.3	i	1.4	22.3	50.2*
COc1ccccc1C(=O)NN1C(=O)/C(=C/c2cccn2C)SC1=S	3.2	·	·	·	·	·	·
O=C(COc1ccc2ccccc2c1Br)N1CCCC1	-0.6	14.2	3.9	i	0.0	·	·
COc1cccc2sc(Nc3nc(-c4ccncc4)cs3)nc12	-0.2	27.9*	37.8*	0.6	-0.9	17.9	26.5*
CCC(=O)NC(=S)Nc1ccc(-c2nc3ccc(C)cc3s2)cc1	2.2	0.0	-7.4	i	-1.4	·	·
COc1ccc(/C=C/C(=O)Nc2ccc(-n3nncc3-c3ccc(OC)c(OC)c3)cc2)cc1OC	1.5	24.8*	35.7*	i	-3.4	28.0*	9.9*
COc1cc(/C=N/N=C2/NC(=O)C(CC(=O)O)S2)ccc1OCc1cccc(Cl)c1 (centres undefined)	0.5	7.0	24.5	-0.8	-2.3	·	·
COc1ccc(CC2C(=O)NC(C)C(=O)N(C)C3C(=O)N(C)C(Cc4ccc(O)c(c4)Oc4ccc(cc4)C3O)C(=O)NC(C)C(=O)NC(C)C(=O)N2C)cc1 (centres undefined)	·	87.2*	0.9	-5.6	-3.3	94.9*	38.2*
Cc1sc2ncn(CC(=O)NCCCC(=O)N3CCC(C(N)=O)CC3)c(=O)c2c1C	7.7	-3.3	-1.6	-0.3	-1.3	·	·
